Assay outcomes: PubChem, The Scripps Research Institute Molecular Screening Center
TEAD-YAP block = TEAD-YAP interaction inhibition; HEK-TIYL cells, TEAD-Gal4/YAP UAS-luciferase luminescence; inhibition, % at 9.12 µM; actives 1.4% (n = 640,000); AID 1259422; in the data active means inhibition above about 32%;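 further: 0% = median of test compound wells and 100% = reference inhibitor wells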
MITF inh = blocks human microphthalmia-associated transcription factor; AlphaScreen MITF homodimerization, bead proximity signal; inhibition, % at 2.6 µM; actives 0.91% (n = 650,000); in the data active means inhibition above about 50%;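 further: 0% = vehicle wells with protein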
GPR151 ag = activates the human receptor GPR151; PathHunter beta-arrestin GPR151 cells, luminescence; activation, % at 11.2 µM; actives 1% (n = 650,000); in the data active means activation above about 4.9%;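 further: 0% = median of compound wells and 100% = cells with positive control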
FBW7 act = activators of human E3 ligase FBW7; Q969H0; AlphaScreen FBW7–phospho-cyclin E peptide binding, activator screen; normalized activity (activation), % at 26.1 µM; actives 0.13% (n = 650,000); in the data active means normalized activity above about 1.9%;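 further: purified mutant Fbw7 with reduced substrate affinity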
Target sequence (Q969H0 whole entry, looked up): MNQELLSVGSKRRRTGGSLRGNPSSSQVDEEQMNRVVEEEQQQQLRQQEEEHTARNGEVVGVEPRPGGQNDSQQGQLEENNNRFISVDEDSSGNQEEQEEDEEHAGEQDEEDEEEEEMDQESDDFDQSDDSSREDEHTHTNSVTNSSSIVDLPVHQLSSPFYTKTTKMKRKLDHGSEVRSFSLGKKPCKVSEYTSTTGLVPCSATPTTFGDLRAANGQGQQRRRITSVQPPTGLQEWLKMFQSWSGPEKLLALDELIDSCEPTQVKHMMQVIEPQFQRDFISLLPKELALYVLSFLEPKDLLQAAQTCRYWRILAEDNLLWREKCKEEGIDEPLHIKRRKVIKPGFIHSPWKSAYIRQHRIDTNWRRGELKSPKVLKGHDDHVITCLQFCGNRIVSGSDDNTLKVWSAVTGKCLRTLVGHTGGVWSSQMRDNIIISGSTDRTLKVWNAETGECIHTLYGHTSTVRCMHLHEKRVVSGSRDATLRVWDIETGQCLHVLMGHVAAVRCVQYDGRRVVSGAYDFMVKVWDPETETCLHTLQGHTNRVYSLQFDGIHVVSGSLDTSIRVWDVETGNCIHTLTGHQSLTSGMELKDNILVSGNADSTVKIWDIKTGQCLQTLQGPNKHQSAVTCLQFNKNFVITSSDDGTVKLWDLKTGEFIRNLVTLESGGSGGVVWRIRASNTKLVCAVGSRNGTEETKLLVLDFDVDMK
An asterisk follows results filed as active; ! = not confirmed by another sample. In the library only some 3.5% were active in any assay of this set; here they are far more common.

SMILES	TEAD-YAP block	MITF inh	GPR151 ag	FBW7 act
CCOC(=O)c1nc(Nc2ccc(OCC)cc2)c2ccccc2n1	2	17	1	0
COc1ccc(C)cc1NC(=O)c1cc(-c2ccc(C)s2)nc2ccccc12	-1	5	1	0
O=C1ON=C(c2ccccc2)/C1=C\c1ccc(O)cc1	-13	59*	0	0
Nc1ncc(N=Nc2cc(C(=O)O)cc(C(=O)O)c2)s1	12	61*	0	0
COC(=O)c1ccc(COc2ccc(C3OC(C)CC(C)(C)O3)cc2OC)cc1 (configuration not stated)	-9	15	0	1
CCN1/C(=C/c2ccc3ccc(C)cc3[n+]2CC)Sc2cc(OC)ccc21	87*	33	3	0
Cc1c(Br)c([N+](=O)[O-])nn1CC(=O)O	3	6	-1	1
COc1ccc(SCC(=O)Nc2c3c(nn2C)CCC3)cc1	38*	10	1	0
COc1ccc(C2C(C(=O)N3CC(C)CC(C)C3)c3ccccc3C(=O)N2C2CCCCC2)cc1 (configuration not stated)	9	-11	-1	0
CC1Cc2cc(S(=O)(=O)CCC(=O)Nc3ccccc3)ccc2N1C(=O)C1CC1 (configuration not stated)	5	-3	0	0
COc1ccc(/C=N/NC(=O)COc2cc(C)cc(C)c2)cc1	2	3	2	0
C/C(=N\Nc1ccc([N+](=O)[O-])cc1[N+](=O)[O-])C(C)(C)C	0	11	1	-1
COc1ccccc1OCC(=O)N/N=C/c1ccccc1	-1	6	0	0
CCN(C1CCCCC1)S(=O)(=O)c1ccc(NC(C)=O)cc1	11	-1	0	0
CC(=O)NC1=NN(C(C)=O)C(C)(c2cccc(OC(=O)c3ccccc3)c2)S1 (configuration not stated)	61*	22	0	0
CC(=O)NCC(c1ccco1)N1CCN(c2ccc(F)cc2)CC1 (configuration not stated)	0	1	1	0
C=CCN1/C(=C/C(=C/c2sc3ccccc3[n+]2CC=C)CC)Sc2ccccc21	83*	52*	4	0
Cc1ccc(-n2ncc3c(NC(C)(C)C)ncnc32)cc1	49*	-3	2	0
CCOC(=O)c1ccc(-n2[nH]c(C)cc2=O)cc1	-41	0	0	1
CN1CCNC(=O)C1CC(=O)N(CCc1ccccc1)Cc1ccccc1 (configuration not stated)	8	0	0	0
CCCNC(=O)CCCc1nc(-c2ccccc2)no1	-6	12	0	1
CCOC(=O)C1CCN(C(=O)COC(=O)c2cc(O)c(O)c(O)c2)CC1	3	90*	0	0
CCOc1ccc(-c2n[nH]c3c2C(c2ccc(F)cc2)NC3=O)cc1 (configuration not stated)	3	-7	-1	0
COc1ccc(C(=O)NNC(=O)c2ccccn2)cc1	94*	-3	-9	0
COc1ccc(C2CC(=O)C3=C(C2)NC(C)=C(C(=O)OC2CCCC2)C3c2cccc(C)c2)cc1OC (configuration not stated)	47*	-34	0	0
SMILES	TEAD-YAP block	MITF inh	GPR151 ag	FBW7 act
CO[C@H]1[C@@H]([C@@]2(C)O[C@@H]2CC=C(C)C)[C@]2(CC[C@H]1OC(=O)/C=C/C=C/C=C/C=C/C(=O)O)CO2	46*	-6	1	0
CC1=CC(=O)C=C(C)C1=NOC(=O)c1ccc([N+](=O)[O-])cc1	5	8	-2	1
Fc1cc(-c2nc(Nc3ccc(-n4cnc(-c5ccccn5)c4)cc3)ncc2F)cc(N2CCOCC2)c1	54*	7	0	-2
CC(C)(C)C(=O)Nc1ccc(C(=O)/C=C/c2ccco2)cc1	37*	-2	0	0
COc1cccc(/C=N/NC(=O)c2cccc(Br)c2)c1O	64*	20	0	-1
COc1cc(NC(=O)COc2ccccc2C(C)(C)C)c(OC)cc1Cl	17	8	-1	0
CCC(=O)Oc1ccc(C(=O)Nc2ccc(N(C)C)cc2)cc1	38*	-9	-1	0
COC(=O)c1sc2nc3c(c(-c4cccs4)c2c1N)CCC3	2	-4	1	1
Cc1cccc(OCC(=O)N2CCN(S(=O)(=O)c3ccc4ccccc4c3)CC2)c1	-8	15	-1	1
CSc1ccc(/C=N/Nc2nncc(-c3ccccc3)n2)cc1	-7	3	2	0
CCC(=O)N1CCc2cc(-c3nc(NC(C)=O)sc3C)ccc21	80*	7	1	0
COc1cc(/C=C2\N=C(c3ccccc3)NNC2=O)cc(OC)c1OC	49*	-2	0	0
